Potency, max response and outcome data for eleven compounds are collected here from PubChem BioAssay (NCATS).

One test has as its system ICS. As to the kind of experiment: qHTS profiling for inhibitors of Plasmodium falciparum proliferation (AID 504749). Conditions: P. falciparum in erythrocytes, SYBR Green DNA, 72 h; series mostly up to 28.7 µM. The essentials: (§1)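 Readout was DNA-dye fluorescence from lysed cultures, ex 485/em 535 nm. Parasitized red cells had grown 72 h with compound; data scaled between 0.29 uM artemisinin and DMSO wells and corrected using vehicle-only plates.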
Background: qHTS replaces the single test concentration by a dilution series.

The test system of the next test is JCK. Described as above. Conditions: P. falciparum in erythrocytes, SYBR Green DNA, 72 h; series mostly up to 28.7 µM. The essentials:
as §1

In another test the test system is P94_40. The test is described as above. The note with it: P. falciparum in erythrocytes, SYBR Green DNA, 72 h; series mostly up to 28.7 µM. The essentials: as §1
Another test relates to PAD. Described as above. Conditions: P. falciparum in erythrocytes, SYBR Green DNA, 72 h; series mostly up to 28.7 µM. The essentials: as §1
Another test has as its system PC49. The test is described as above. The note with it: P. falciparum in erythrocytes, SYBR Green DNA, 72 h; series mostly up to 28.7 µM. The essentials: as §1
A further test relates to W2. The test is described as above. The note with it: P. falciparum in erythrocytes, SYBR Green DNA, 72 h; series mostly up to 28.7 µM. The essentials: as §1
A further test concerns CRL-7250. Kind of test: Cytotoxic Profiling of Annotated Libraries Using Quantitative High-Throughput Screening (AID 1296008). For max response: % is set by controls: 0 for no effect and ±100 for the full control effect. The note with it: Five cell lines viability, CellTiter-Glo ATP luminescence, 48-72 h; max response: active compounds read low. The essentials:
(§2)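 Cells exposed to compounds for 48 or 72 hr at 37 degrees Celsius. Viability read as ATP-coupled luminescence with CellTiter-Glo after 10 min at room temperature.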
A general note: ATP-based viability assays read luminescence as a measure of living cells.

The subject of a further test is HEK293. The description is as above. Conditions: Five cell lines viability, CellTiter-Glo ATP luminescence, 48-72 h; max response: active compounds read low. The essentials: as §2
Another test relates to HaCat. The description is as above. Conditions: Five cell lines viability, CellTiter-Glo ATP luminescence, 48-72 h; max response: active compounds read low. The essentials:
as §2

The test system of the next test is KB-3-1. Described as above. The note with it: Five cell lines viability, CellTiter-Glo ATP luminescence, 48-72 h; max response: active compounds read low. The essentials: as §2
The subject of the next test is HB3. As to the kind of experiment: qHTS profiling for inhibitors of Plasmodium falciparum proliferation (AID 504749). The note with it: P. falciparum in erythrocytes, SYBR Green DNA, 72 h; series mostly up to 28.7 µM. The essentials: as §1
Another test relates to PC15. Described as above. Conditions: P. falciparum in erythrocytes, SYBR Green DNA, 72 h; series mostly up to 28.7 µM. The essentials:
as §1

In a further test the test system is SC27B. The description is as above. The note with it: P. falciparum in erythrocytes, SYBR Green DNA, 72 h; series mostly up to 28.7 µM. The essentials: as §1
The subject of a further test is TAB113. The test is described as above. The note with it: P. falciparum in erythrocytes, SYBR Green DNA, 72 h; series mostly up to 28.7 µM. The essentials: as §1
The next test deals with GB4. The description is as above. Conditions: P. falciparum in erythrocytes, SYBR Green DNA, 72 h; series mostly up to 28.7 µM. The essentials:
as §1

In another test the test system is N140. The test is described as above. Conditions: P. falciparum in erythrocytes, SYBR Green DNA, 72 h; series mostly up to 28.7 µM. The essentials:
as §1

The subject of the next test is P93_24. The description is as above. The note with it: P. falciparum in erythrocytes, SYBR Green DNA, 72 h; series mostly up to 28.7 µM. The essentials:
as §1

For the next test, the system named is PC26. The test is described as above. The note with it: P. falciparum in erythrocytes, SYBR Green DNA, 72 h; series mostly up to 28.7 µM. The essentials: as §1
A further test relates to TAB109. The test is described as above. Conditions: P. falciparum in erythrocytes, SYBR Green DNA, 72 h; series mostly up to 28.7 µM. The essentials:
as §1

Structures are written as SMILES. Values joined by “and” are separate entries in the source; they are usually repeats but may differ in a detail not shown here. Equal values may be shown once. Results filed as inconclusive are left out. Unmarked numbers belong to inactive results. Active and inactive are the calls of the source. Calls come from the whole dose curve; as a rule, active = well fitted inhibition curve with a large enough effect; inconclusive = small, poorly fitted or top-dose-only effect; inactive = flat fitted curve, though single readings scatter.
Note: nearly all actives have a fitted effect of over 60% in size.
Potency is the fitted concentration of half-maximal effect.

For `C#Cc1cccc(Nc2ncnc3cc(OCCOC)c(OCCOC)cc23)c1`, the Potency is 11.2 µM (active) in the test with ICS; 12.6 µM (active) with P94_40; 11.2 µM (active) with PAD; 4.26 µM (active) with W2; 18.7 µM (active) and 8.41 µM (active) in the test on CRL-7250; 16.6 µM (active) with HEK293. In the test with HaCat, the Potency is 5.9 µM (active) and 944 nM (active) and 651 nM (active). Further, the Potency result in the test with JCK and in the test with PC49 was “inactive” throughout. Besides, the max response with KB-3-1 was -10.3% and -1.91%.

Regarding `C[C@]1(c2nc3c(C(N)=O)cccc3[nH]2)CCCN1`, the max response in the test with CRL-7250 is -16.5%; with HEK293 it was -23.2%; with HaCat it was -38.2%; in the test on KB-3-1, -0.184%.

Regarding `OCCn1cc(-c2cnc3nnn(Cc4ccc5ncccc5c4)c3n2)cn1`, the max response was -20.1% in the test on CRL-7250; -13.9% in the test on HEK293; -20.1% with HaCat; 1.4% and -22% in the test on KB-3-1.

With `CC(C)(Sc1ccc(CCN(CCCCC2CCCCC2)C(=O)NC2CCCCC2)cc1)C(=O)O`, the max response in the test on CRL-7250 is -21.5% and -0.943%; in the test with HEK293, 4.49%; in the test on HaCat, -19.6% and 1.18%; in the test on KB-3-1, 5.99%. Further, the compound was classed as inactive with KB-3-1.

`O=C1[C@H](Cc2ccc(O)cc2)N2C(=O)CCN(C(=O)NCc3ccccc3)[C@H]2CN1Cc1cccc2ccccc12`: the max response in the test with CRL-7250 is -59.7%. Besides, the Potency with HEK293 is 2.09 µM (active); in the test on HaCat, 2.96 µM (active); with KB-3-1, 16.6 µM (active).

Take `C1COC(NC(C2CC2)C2CC2)=N1`: the Potency entry in the test on HB3, in the test on JCK, in the test on PC15, in the test on PC49, with SC27B and with TAB113 was “inactive” throughout. Moreover, in the test on W2, the Potency result is “inactive”. Moreover, in the test with PAD, the Potency is 11.2 µM (active). In addition, the max response with CRL-7250 is 1.84% and -1.88%; in the test with HEK293, 3.3% and -8.9%; with HaCat it was 1.37% and -11.9%. The result in the test on KB-3-1 was inactive.

`CC1(C)SCCN(S(=O)(=O)c2ccc(OCC#CCO)cc2)[C@@H]1C(=O)NO`: the values for the max response in the test with CRL-7250 and in the test with HEK293 were -4.21% and -25.6%, respectively. Also, in the test on KB-3-1, the call was inactive.

As for `NNCCc1ccccc1`, the Potency entry in the test on GB4, in the test with HB3, in the test with JCK, in the test with N140, in the test with P93_24 and in the test on PAD was “inactive” throughout. In addition, the Potency result in the test with PC15, in the test with PC26, in the test on PC49, in the test on SC27B, with TAB109 and in the test with TAB113 was “inactive” throughout. Further, the compound was classed as inactive in the test on CRL-7250. The max response in the test on HEK293 was -15.3%; in the test with HaCat, -0.0842% and -11.1%; in the test on KB-3-1, -10.1% and -6.14%.

Take `Nc1nc2[nH]cc(CCc3ccc(C(=O)N[C@@H](CCC(=O)O)C(=O)O)cc3)c2c(=O)[nH]1`: the max response is -1.95% with CRL-7250; -20.9% and 0.617% with KB-3-1. For the same compound, in the test on HEK293, the Potency is 1.48 µM (active).

On to `O=C1CCc2cc(OCCCCc3nnnn3C3CCCCC3)ccc2N1`, for which the Potency entry in the test on GB4, with ICS, in the test with JCK, with TAB109 and in the test with W2 was “inactive” each time. The max response with CRL-7250 was -14.2% and -108%; with HEK293 it was -7.13%; in the test on KB-3-1, -0.483% and -0.724%. Moreover, in the test on HaCat, the compound was classed as inactive.

Turning to `COc1cccc2cc(-c3nc(C4CCC(C(=O)O)CC4)n4ncnc(N)c34)[nH]c12` (centres undefined), the Potency in the test on CRL-7250 was 166 nM (active); in the test on HEK293 it was 5.9 µM (active) and 3.66 µM (active); with KB-3-1 it was 2.35 µM (active). In the test with HaCat, the max response was -14.5%.
